# Assay results from PubChem BioAssay (NCATS).
# Values joined by “and” are separate entries in the source; they are usually repeats but may differ in a detail not shown here. Identical values can stand only once. Records with an inconclusive call do not appear. Active and inactive are the calls of the source. The call rests on the fitted dose curve; in most records, active means well fitted activation curve with a large enough effect; inconclusive means small, poorly fitted or top-dose-only effect; inactive means no such curve, though single readings can be large or run the other way.
# Biological target: Cellular tumor antigen p53 (Homo sapiens) (UniProt P04637)
# Sequence (P04637 whole entry, looked up): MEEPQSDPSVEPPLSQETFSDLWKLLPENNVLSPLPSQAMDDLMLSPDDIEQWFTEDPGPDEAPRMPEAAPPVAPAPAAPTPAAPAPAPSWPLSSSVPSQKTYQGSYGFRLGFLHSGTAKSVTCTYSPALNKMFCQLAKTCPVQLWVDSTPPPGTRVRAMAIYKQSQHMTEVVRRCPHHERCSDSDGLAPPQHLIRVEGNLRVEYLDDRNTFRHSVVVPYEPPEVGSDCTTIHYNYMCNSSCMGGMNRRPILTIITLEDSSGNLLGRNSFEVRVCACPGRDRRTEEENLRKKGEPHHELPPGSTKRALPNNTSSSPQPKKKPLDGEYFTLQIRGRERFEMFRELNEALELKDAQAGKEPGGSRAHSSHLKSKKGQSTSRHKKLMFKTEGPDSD
# Assay: Primary qHTS for small molecule compounds that upregulate eGFP-tagged delta133p53alpha (in N-terminal) cells. (AID 2060322); further: nearly all actives have a fitted effect of over 75% in size;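 on activation: cells pre-induced with doxycycline then dosed without doxycycline; series mostly up to about 56 µM; 0% = DMSO vehicle and 100% = reference activator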
# Conditions: NCI-H358 eGFP-delta133p53alpha fluorescence, 24 h; activation: hits give high values
# Method in brief: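 NCI-H358 cells pre-induced 24 h with 10 ng/ml doxycycline for eGFP-delta133p53alpha, plated dox-free and exposed 24 h at 37C to titrated compounds. Fixed, Hoechst-stained; gated GFP peak intensity by laser scanning cytometry, normalized to DMSO (0%) and 57.5 uM 5-azacytidine (100%).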
# Potency means the concentration at half of the fitted maximal effect.
Compound,activation,Potency
Cc1oc(=O)oc1COC(=O)[C@@H]1N2C(=O)[C@@H](NC(=O)[C@H](N)c3ccccc3)[C@H]2SC1(C)C,-5.08% (inactive),
CC(C)Nc1cccnc1N1CCN(C(=O)c2cc3cc(NS(C)(=O)=O)ccc3[nH]2)CC1,-10.7% (inactive),
Cc1c(N)cccc1C(F)(F)F,-19.8% (inactive),
CCCCCN=C(N)NN=Cc1c[nH]c2ccc(OC)cc12,31% (inactive),
C[C@]12CC[C@H]3[C@@H](CCC4=CC(=O)CC[C@@]43C)[C@@H]1CC[C@@H]2C(=O)CO,-5.86% (inactive),
OC[C@H]1O[C@@H](Oc2ccc(O)cc2)[C@H](O)[C@@H](O)[C@H]1O,-6.58% (inactive),
COc1cc(C(=S)N2CCOCC2)ccc1O,-10.7% (inactive),
CCCC(CCC)(C(=O)OCC)C(=O)OCC,-3.95% (inactive),
CN[C@@H]1[C@H](O)[C@H](NC)[C@H]2O[C@@]3(O)C(=O)C[C@@H](C)O[C@H]3O[C@@H]2[C@H]1O,27.7% (inactive),
CO[C@@H]1[C@@H](O[C@@H]2O[C@H](C)[C@@H](O[C@H]3C[C@@](C)(O)[C@@H](O)[C@H](C)O3)[C@H](N(C)C)[C@H]2O)[C@@H](CC=O)C[C@@H](C)[C@@H](O[C@@H]2CC[C@H](N(C)C)[C@@H](C)O2)/C=C/C=C/C[C@@H](C)OC(=O)C[C@H]1OC(C)=O,-19.8% (inactive),
Cn1c(=O)c2[nH]c(Br)nc2n(C)c1=O,-3.95% (inactive),
CCOC(=O)c1cccnc1,-9.6% (inactive),
Nc1c(C(=O)Nc2ccc(F)cc2)sc2nc(-c3cccs3)cc(C(F)(F)F)c12,,1.53 µM (active)
CC(C)(C)NCC(O)COc1ccc(NC(=O)NC2CCCCC2)cc1 (stereo not given),5.08% (inactive),
C/C(=C(/OCCOc1ccc(Cl)cc1)c1ccc(Cl)cc1Cl)n1ccnc1,7.53% (inactive),
CCCCCCCCCCCCCCCC(=O)OC[C@@H](NC(=O)C(Cl)Cl)[C@H](O)c1ccc([N+](=O)[O-])cc1,7.1% (inactive),
O=C(Nc1ccc(C(=O)O)c(O)c1)c1ccccc1,-30.1% (inactive),
Cc1cc(-c2ccccc2)nnc1NCCN1CCOCC1,16.4% (inactive),
COc1ccc2c(c1)c(CC(=O)OC/C=C(\C)CC/C=C(\C)CCC=C(C)C)c(C)n2C(=O)c1ccc(Cl)cc1,-1.69% (inactive),
COc1cc(C=CC(=O)CC(=O)C=Cc2ccc(O)c(OC)c2)ccc1O,,39.5 µM (active)

Compound,activation,Potency
CCC(CC)(CC(=O)Nc1cccc(/C=C/c2nc(C3CCC3)cs2)c1)C(=O)O,24.3% (inactive),
Cc1ccnc(NS(=O)(=O)c2ccc(N)cc2)n1,-10.9% (inactive),
CC=C1NC(=O)[C@H]2CSSCCC=C[C@H](CC(=O)N[C@H](C(C)C)C(=O)N2)OC(=O)[C@H](C(C)C)NC1=O,27.9% (inactive),
Cc1ccc(S(=O)(=O)NC(=O)NC2CCCCCCC2)cc1,-3.95% (inactive),
CC1(C)CCC[C@@]2(C)[C@@H]1CC[C@@]1(C)OC(=O)C[C@H]21,-11.9% (inactive),
CC(CNC1CCCCC1)OC(=O)c1ccccc1 (stereo not given),-9.21% (inactive),
O=C(O)Cc1ccc(CCNS(=O)(=O)c2ccc(Cl)cc2)cc1,-1.67% (inactive),
CCCCCCCC(=O)[O-].CCCCCCCC(=O)[O-].[Zn+2],14.1% (inactive),
COC(=O)[C@@H]1[C@H]2C[C@@H]3c4[nH]c5ccccc5c4CCN3C[C@@H]2CC[C@@H]1O,21.4% (inactive),
Cc1cc(OI)c(C(C)C)cc1-c1cc(C(C)C)c(OI)cc1C,17.5% (inactive),
COc1cc2c(cc1OC)C(C(C(=O)N(CCc1ccc(OC)c(OC)c1OC)CCc1ccc(OC)c(OC)c1OC)c1ccccc1)=NCC2 (stereo not given),3.95% (inactive),
CCN(CC)CCNC(=O)c1cc(Br)c(N)cc1OC,13% (inactive),
CCCCCCCCNC(C)C(O)c1ccc(SC(C)C)cc1 (stereo not given),,21.9 µM (active)
CC(C)CN(C[C@@H](O)[C@H](Cc1ccccc1)NC(=O)O[C@H]1CO[C@H]2OCC[C@H]21)S(=O)(=O)c1ccc(N)cc1,22.9% (inactive),
OC[C@@H](O)[C@@H](O[C@@H]1O[C@H](CO)[C@H](O)[C@H](O)[C@H]1O)[C@H](O)[C@@H](O)CO,-8.37% (inactive),
OCc1ccccc1O[C@@H]1O[C@H](CO)[C@H](O)[C@H](O)[C@H]1O,15.8% (inactive),
CC(=O)N1C[C@H](O)C[C@H]1C(=O)O,14.2% (inactive),
C[C@H](CCC(=O)O)[C@H]1CC[C@H]2[C@H]3[C@@H](CC[C@]12C)[C@@]1(C)CC[C@@H](O)C[C@H]1C[C@@H]3O,-8.06% (inactive),
Nc1ccc(S(=O)(=O)Nc2ccccn2)cc1,-36.8% (inactive) and 13.3% (inactive),
CC(=O)OC[C@H]1O[C@@H](OC(C)=O)[C@H](OC(C)=O)[C@@H]1OC(C)=O,28.8% (inactive),
